# Legend:
# Test in all cases: pooled miR-30 sensor sort-seq; sequence = guide strand
# Conditions in all cases: shRNA
# GALE = biological target: GALE
# GAPDH = biological target: GAPDH
# GATA4 = biological target: GATA4
# GALT = biological target: GALT
# GH2 = biological target: GH2
# GLI3 = biological target: GLI3
# GLA = biological target: GLA
# GLCE = biological target: GLCE
# GLIPR2 = biological target: GLIPR2
# GPKOW = biological target: GPKOW
# GPR109B = biological target: GPR109B
# GPR123 = biological target: GPR123
# GPR137 = biological target: GPR137
# GPIHBP1 = biological target: GPIHBP1
# Note: reference of the scale not given here.
sequence,measurement,setting,value
AATAGCGCAGCAGCACTGCGTT,sensor-assay potency score (higher = more potent),GALE,-1.17
TTGTACGGGATCTTCTTCCCAG,sensor-assay potency score (higher = more potent),GALE,0.364
TGAAATAGCGCAGCAGCACTGC,sensor-assay potency score (higher = more potent),GALE,-0.836
TTGGAACATGTAAACCATGTAG,sensor-assay potency score (higher = more potent),GAPDH,-0.273
TTCTCAGCCTTGACGGTGCCAT,sensor-assay potency score (higher = more potent),GAPDH,-0.93
TTTATTCAGGTTCTTGGGCTTC,sensor-assay potency score (higher = more potent),GATA4,-0.422
TTCTGAGAAGTCGTCAAACATA,sensor-assay potency score (higher = more potent),GATA4,-1.72
ATTTCCATTGATGACAAGCTTC,sensor-assay potency score (higher = more potent),GAPDH,-1.07
TTAGATTTATTCAGGTTCTTGG,sensor-assay potency score (higher = more potent),GATA4,-0.334
TGGAACATGTAAACCATGTAGT,sensor-assay potency score (higher = more potent),GAPDH,-0.878
TAGCAGGGGCTCTCCATGCTGA,sensor-assay potency score (higher = more potent),GALT,-0.945
TCGCTGTTGAAGTCAGAGGAGA,sensor-assay potency score (higher = more potent),GAPDH,-1.53
TTGGCAGGTTTTTCTAGACGGC,sensor-assay potency score (higher = more potent),GAPDH,-0.926
GAAGTCGTCAAACATATCGAGA,sensor-assay potency score (higher = more potent),GATA4,-1.84
TAGTTGAGGTCAATGAAGGGGT,sensor-assay potency score (higher = more potent),GAPDH,-0.233
TTGATGACAAGCTTCCCGTTCT,sensor-assay potency score (higher = more potent),GAPDH,0.0762
TAGATCATCACGCTCAGCAGGG,sensor-assay potency score (higher = more potent),GALT,-0.0859
TTGGGCTTCCGTTTTCTGGTTT,sensor-assay potency score (higher = more potent),GATA4,-0.283
TTCCGCATTGCAAGAGGCCTGG,sensor-assay potency score (higher = more potent),GATA4,-0.334
AATTCGTTGTCATACCAGGAAA,sensor-assay potency score (higher = more potent),GAPDH,-1.59
TTTATTTTGAGAGATGTTGGAA,sensor-assay potency score (higher = more potent),GATA4,0.35
TTGATGGCAACAATATCCACTT,sensor-assay potency score (higher = more potent),GAPDH,-0.344
TTGACAAAGTGGTCGTTGAGGG,sensor-assay potency score (higher = more potent),GAPDH,-0.52
ATTGATGACAAGCTTCCCGTTC,sensor-assay potency score (higher = more potent),GAPDH,-0.354
TGTTGTCATACTTCTCATGGTT,sensor-assay potency score (higher = more potent),GAPDH,0.0358
ATATTGGAACATGTAAACCATG,sensor-assay potency score (higher = more potent),GAPDH,-1.54
TCGTCAAACATATCGAGATTGG,sensor-assay potency score (higher = more potent),GATA4,-0.878
TATTGGAACATGTAAACCATGT,sensor-assay potency score (higher = more potent),GAPDH,-0.597
AACATGTAAACCATGTAGTTGA,sensor-assay potency score (higher = more potent),GAPDH,-0.65
TGGAGCTTCATGTAGAGGCCGC,sensor-assay potency score (higher = more potent),GATA4,-0.527
TAAACCATGTAGTTGAGGTCAA,sensor-assay potency score (higher = more potent),GAPDH,0.434
TTGAGGTCAATGAAGGGGTCAT,sensor-assay potency score (higher = more potent),GAPDH,-0.473
TTTGCTATCCTCCAAGTCCCAG,sensor-assay potency score (higher = more potent),GATA4,-0.913
AACGTCTGGGACACGGAGCTGC,sensor-assay potency score (higher = more potent),GATA4,0.00321
TTGCTGTAGCCAAATTCGTTGT,sensor-assay potency score (higher = more potent),GAPDH,-1.2
TTAGCAGTCGTCTTCTTTCCAG,sensor-assay potency score (higher = more potent),GATA4,-0.572
TTGTCATGGATGACCTTGGCCA,sensor-assay potency score (higher = more potent),GAPDH,-0.37
ATATCTGGCAGGAAACTGCTGG,sensor-assay potency score (higher = more potent),GALT,-0.342
TTGATGCCGTTCATCTTGTGGT,sensor-assay potency score (higher = more potent),GATA4,-0.805
ATTGATGGCAACAATATCCACT,sensor-assay potency score (higher = more potent),GAPDH,-0.562
TGAGCTTGACAAAGTGGTCGTT,sensor-assay potency score (higher = more potent),GAPDH,0.19
ATGAGCTTGACAAAGTGGTCGT,sensor-assay potency score (higher = more potent),GAPDH,0.0447
TTTTTCTAGACGGCAGGTCAGG,sensor-assay potency score (higher = more potent),GAPDH,-1.01
ATAGGTGTCATATGCCAGCTGG,sensor-assay potency score (higher = more potent),GH2,-0.725
TTCTGCTGCGTTTTCACCCTGT,sensor-assay potency score (higher = more potent),GH2,0.325
TTGTGTCACTGAGCTGTCCTGA,sensor-assay potency score (higher = more potent),GLI3,-0.401
TGTCACAGTAACAACCATCAAA,sensor-assay potency score (higher = more potent),GLA,-0.951
TACCATACTGTTATCATCGAGT,sensor-assay potency score (higher = more potent),GLCE,0.0428
TTTCCTGTCTGATCATAGGATG,sensor-assay potency score (higher = more potent),GLIPR2,-0.835
TCAAACTTGACCTTCATCCAGA,sensor-assay potency score (higher = more potent),GLCE,-0.0575
TTTATCATAGCTACAGCCCAGG,sensor-assay potency score (higher = more potent),GLA,-0.597
TATAGTTCTTGATTTCACTGTA,sensor-assay potency score (higher = more potent),GLIPR2,0.562
TTTAGCAGATCTACTCCCCAGT,sensor-assay potency score (higher = more potent),GLA,-0.498
TTATAGTTCTTGATTTCACTGT,sensor-assay potency score (higher = more potent),GLIPR2,0.709
TCATTGACAACATTCCCCGCTG,sensor-assay potency score (higher = more potent),GLIPR2,-0.0819
TTGACAACATTCCCCGCTGGGA,sensor-assay potency score (higher = more potent),GLIPR2,-0.899
TTACTAGCCAATCACTAGCAGC,sensor-assay potency score (higher = more potent),GLCE,-1.01
TATACTACCTCCATCGGTCAGA,sensor-assay potency score (higher = more potent),GLI3,-0.385
TTGAGAATCGTGACCAAGGAGT,sensor-assay potency score (higher = more potent),GLI3,-0.494
TTTGAGTGTAACAATACTGATT,sensor-assay potency score (higher = more potent),GLI3,-0.904
TAACATATGGTATATAACCCAC,sensor-assay potency score (higher = more potent),GLCE,-0.994
TTGCATATAGTATTTGATCTAA,sensor-assay potency score (higher = more potent),GLCE,-0.789
AACATCAACAATTCTCTCCTGG,sensor-assay potency score (higher = more potent),GLA,0.959
TTTCGTGTCTTGCTGACTGAAG,sensor-assay potency score (higher = more potent),GLI3,-0.362
TTTAACATCAAAGTGAACTCAA,sensor-assay potency score (higher = more potent),GLCE,0.589
TTACCTTTTGCAATCAACCTAA,sensor-assay potency score (higher = more potent),GLCE,0.22
TGCTTGAGGATCCTCGTGCTGG,sensor-assay potency score (higher = more potent),GLIPR2,-0.832
TCTGATGATAGTATTCTGCTGG,sensor-assay potency score (higher = more potent),GLI3,0.381
TTATTTTGAACATCGGCACTGG,sensor-assay potency score (higher = more potent),GLCE,0.23
TTCTTGCAGAGCTTCAGTGGGG,sensor-assay potency score (higher = more potent),GLIPR2,-0.474
TATCTGGCCACCACAAAGGAGG,sensor-assay potency score (higher = more potent),GLIPR2,-1.73
TTCTTGATTTCACTGTACCATC,sensor-assay potency score (higher = more potent),GLIPR2,-1.16
TAAAAGGTCAAACTTGACCTTC,sensor-assay potency score (higher = more potent),GLCE,-0.602
TTACTTGCTGATTCCAGCTGAG,sensor-assay potency score (higher = more potent),GLA,0.0513
TAAAAAGTTGAACACAGTCTGC,sensor-assay potency score (higher = more potent),GLCE,-0.82
TTTGTTAACAGATAGGCCCTGA,sensor-assay potency score (higher = more potent),GLCE,0.615
ATAGTTCTTGATTTCACTGTAC,sensor-assay potency score (higher = more potent),GLIPR2,0.205
TTGTCGGCTTAGGATCTGCTGA,sensor-assay potency score (higher = more potent),GLI3,-0.967
TTCTTCCATACCATGGCCGTGA,sensor-assay potency score (higher = more potent),GLIPR2,-1.01
TTTGGTCATAGAACTGACCAGA,sensor-assay potency score (higher = more potent),GLI3,-0.608
TAACATGTGCACATTGTGCTTA,sensor-assay potency score (higher = more potent),GLCE,0.792
ATCTTCTTGGTGTTCTTCCATA,sensor-assay potency score (higher = more potent),GLIPR2,-1.63
TTTTTCTTTTCAGTGGTCGTGG,sensor-assay potency score (higher = more potent),GLI3,0.0526
TTGATCTTGGACCTCTTGTTGT,sensor-assay potency score (higher = more potent),GLI3,-0.765
TAGACATGAATAAAGGAGCAGC,sensor-assay potency score (higher = more potent),GLA,-0.359
TAAATTTTGGTAAATATTGGGT,sensor-assay potency score (higher = more potent),GPKOW,-0.472
TTGGAATGGTTATTTGAGGTTG,sensor-assay potency score (higher = more potent),GPR109B,-0.497
TCTTCAATTATCATCTTGGTGT,sensor-assay potency score (higher = more potent),GPKOW,-0.0614
TGCATCTTGGCGCAGCACGGGG,sensor-assay potency score (higher = more potent),GPR123,-1.59
TTCTCTTGCTCCTCATCTGGTC,sensor-assay potency score (higher = more potent),GPKOW,-0.383
TAATTCCTGATGTTCGTGGCAG,sensor-assay potency score (higher = more potent),GPR123,-0.373
TCACCTGTTATCTTCCTCTGGA,sensor-assay potency score (higher = more potent),GPR109B,-0.218
TCGTTCTGCAGCACGGAGGCGC,sensor-assay potency score (higher = more potent),GPR123,-0.763
AAACATGAAGAGCACCAGCCGG,sensor-assay potency score (higher = more potent),GPR109B,-1.47
TTCTTGGTCACCTGCTTGTAGA,sensor-assay potency score (higher = more potent),GPR123,-1.61
TAGCTGAGACGCTTGTGCCCAT,sensor-assay potency score (higher = more potent),GPR137,-0.72
TTGGCAATGAAGTCATCTCGGA,sensor-assay potency score (higher = more potent),GPR109B,-0.164
TCAATTATCATCTTGGTGTTGT,sensor-assay potency score (higher = more potent),GPKOW,0.378
TGCAGTGCCATTCTGGATCAGC,sensor-assay potency score (higher = more potent),GPR109B,-0.994
TTCCTCGTCGTAGTCATCTGGC,sensor-assay potency score (higher = more potent),GPIHBP1,-0.201
AACAGGAACAGCGTGAAGGCGG,sensor-assay potency score (higher = more potent),GPR123,-0.39
TAGGACATCTTCAATTATCATC,sensor-assay potency score (higher = more potent),GPKOW,-1.06
ATTCTGGATCAGCAACTTCTTC,sensor-assay potency score (higher = more potent),GPR109B,-1.51
AACATGAAGAGCACCAGCCGGC,sensor-assay potency score (higher = more potent),GPR109B,-0.505
TCGCAGTGCATCTTGGCGCAGC,sensor-assay potency score (higher = more potent),GPR123,-1.13
TAGAAAGTCAGCTACTGCCAGG,sensor-assay potency score (higher = more potent),GPR109B,-1.14
TACAGAACTGGTACCAGCCTGG,sensor-assay potency score (higher = more potent),GPKOW,-0.224
TAGTAGTCCATCACGAACGGCA,sensor-assay potency score (higher = more potent),GPR109B,-0.532
TTCTCTTGGCAGTTGCACCAAA,sensor-assay potency score (higher = more potent),GPKOW,-0.529
ATAGTAGTCCATCACGAACGGC,sensor-assay potency score (higher = more potent),GPR109B,-1.03
TTCTTGTCAAACTCCTGCTGGG,sensor-assay potency score (higher = more potent),GPKOW,-0.621
TACATGTTGTCCACAAACCGCA,sensor-assay potency score (higher = more potent),GPKOW,-0.382
TTCAATTATCATCTTGGTGTTG,sensor-assay potency score (higher = more potent),GPKOW,-0.529
TAGGCCAACAGTGATGCCCCAC,sensor-assay potency score (higher = more potent),GPR109B,-0.395
TGGCAATGAAGTCATCTCGGAA,sensor-assay potency score (higher = more potent),GPR109B,-1.54
TGTGTGCGCAGCTCGTACCTGC,sensor-assay potency score (higher = more potent),GPR123,-0.983
TAGCAATTTACCCTTGGGCAGC,sensor-assay potency score (higher = more potent),GPR123,-1.23
TTCTGCAGCACGGAGGCGCCGG,sensor-assay potency score (higher = more potent),GPR123,-0.928
TCACTAACAGTCACCACCCGGC,sensor-assay potency score (higher = more potent),GPKOW,-0.433
TTTTCCAGGGTCCCGTTCGGAT,sensor-assay potency score (higher = more potent),GPR123,-1.35
